Measured values from PubChem BioAssay (NCATS).
Inconclusive results are not listed. Activity calls are given as the source filed them. The call rests on the fitted dose curve; in most records, active means well fitted cell-killing curve with a large enough effect; inconclusive means small, poorly fitted or top-dose-only effect, or effect the other way; inactive means flat fitted curve, though single readings scatter.

system: OV90; assay: Primary qHTS to identify gynecologic anti-cancer compounds using libraries of approved drugs and bioactive compounds (AID 1345084); conditions: Gynecologic cancer cell panel viability, ATPlite luminescence, 48 h; series mostly up to 57.5 µM; activity change, negative = cytotoxicity: at the top concentration; further: nearly all actives have a fitted effect of over 55% in size
Summary of the method: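 48 h compound exposure at 37 C, 5% CO2; five-point qHTS. ATPlite luminescence readout of cell ATP.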
On the % scale 0 is the no-effect control and ±100 the full control effect.

| SMILES | activity change, negative = cytotoxicity |
| --- | --- |
| CCC(C)C(=O)O[C@H]1CCC=C2C=C[C@H](C)[C@H](CC[C@@H](O)C[C@@H](O)CC(=O)O)[C@H]21 (stereo partly drawn) | -2.27% [at 25.3 µM] (inactive) |
| CC(=O)NC1C(OC(C)(C)C2CCC3(C)C=C(C4CCC5C4(C)CC(O)C4OC(C(C)(C)O)CCC45C)CCC3O2)OC(CO)C(O)C1O (stereo not drawn) | 11.1% [at 25.3 µM] (inactive) |
| CC(=O)O[C@@H]1c2c3c(cc(O)c2C(=O)O[C@@H]1C)O[C@@]1(C)[C@@H](O)C[C@H]2C(C)(C)C(=O)C=C[C@]2(C)[C@@H]1C3 | -8.87% [at 25.3 µM] (inactive) |
| COc1c(C)c(OCC(O)C(C)(C)O)cc2c1COC2=O (stereo not drawn) | -6.08% (inactive) |
| CC(=O)CC1CCC(C(C)C(=O)OCC(O)CO)O1 (stereo not drawn) | 8.68% (inactive) |
| O=C(O)COCCN1CCN([C@H](c2ccccc2)c2ccc(Cl)cc2)CC1 | 15.3% (inactive) |
| Nc1nc2c(ncn2[C@@H]2O[C@@H]3COP(=O)(O)O[C@H]3[C@H]2O)c(=O)[nH]1 | -4.71% (inactive) |
| CC1=C(C(=O)O)/C(=C/CO[C@@H]2O[C@H](COC(=O)/C=C/c3ccc(O)cc3)[C@@H](O)[C@H](O)[C@H]2O)C(O)C1 (stereo partly drawn) | 6.69% [at 25.3 µM] (inactive) |
| Cc1cc(C)c2c(N)c(C(=O)NCc3ccc(Cl)cc3)sc2n1 | -10.1% (inactive) |
| CC(=O)OC1C(O)C2C(C)C3=CC(=O)OC3(O)CC2C2(C)CCCC(C)(CO)C12 (stereo not drawn) | -10.8% [at 25.3 µM] (inactive) |
| CC(C)C(NC(=O)c1ccc2ccccc2n1)C(=O)NC(CC(=O)O)C(=O)COc1c(F)cccc1F (stereo not drawn) | 0.352% (inactive) |
| O=C(Nc1ccc(-c2ccncc2)cc1)N[C@H](CO)c1ccccc1 | -7.02% (inactive) |
| CC1=CC2/C=C(\C)CC[C@@H](O)[C@@H](O)[C@@H]3O[C@@H]3C(=O)[C@]23C(=O)N[C@@H](CC(C)C)[C@@H]3[C@@H]1C (stereo partly drawn) | 12.8% [at 25.3 µM] (inactive) |
